Reference: PubChem BioAssay AID624138 (Broad Institute, 2012)
The whole screen tested about 17,000 compounds, of which about 35 (0.2%) were called active.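 How the source made its calls: active means compounds whose four printed spots each show fluorescence over background unusually high for their array block, chance value under 7%; inactive means the rest.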 This excerpt belongs to a sample that is enriched for actives.

These molecules were tested against Signal transducer and activator of transcription 3 (Homo sapiens) (UniProt P40763) (assay: STAT3 binders, primary screen, biochemical, small molecule microarray, single point, set 2 (AID 624138)). Conditions: His-STAT3 binding, anti-His fluorescence.
Sequence of Signal transducer and activator of transcription 3 (Homo sapiens) (P40763 whole entry, looked up): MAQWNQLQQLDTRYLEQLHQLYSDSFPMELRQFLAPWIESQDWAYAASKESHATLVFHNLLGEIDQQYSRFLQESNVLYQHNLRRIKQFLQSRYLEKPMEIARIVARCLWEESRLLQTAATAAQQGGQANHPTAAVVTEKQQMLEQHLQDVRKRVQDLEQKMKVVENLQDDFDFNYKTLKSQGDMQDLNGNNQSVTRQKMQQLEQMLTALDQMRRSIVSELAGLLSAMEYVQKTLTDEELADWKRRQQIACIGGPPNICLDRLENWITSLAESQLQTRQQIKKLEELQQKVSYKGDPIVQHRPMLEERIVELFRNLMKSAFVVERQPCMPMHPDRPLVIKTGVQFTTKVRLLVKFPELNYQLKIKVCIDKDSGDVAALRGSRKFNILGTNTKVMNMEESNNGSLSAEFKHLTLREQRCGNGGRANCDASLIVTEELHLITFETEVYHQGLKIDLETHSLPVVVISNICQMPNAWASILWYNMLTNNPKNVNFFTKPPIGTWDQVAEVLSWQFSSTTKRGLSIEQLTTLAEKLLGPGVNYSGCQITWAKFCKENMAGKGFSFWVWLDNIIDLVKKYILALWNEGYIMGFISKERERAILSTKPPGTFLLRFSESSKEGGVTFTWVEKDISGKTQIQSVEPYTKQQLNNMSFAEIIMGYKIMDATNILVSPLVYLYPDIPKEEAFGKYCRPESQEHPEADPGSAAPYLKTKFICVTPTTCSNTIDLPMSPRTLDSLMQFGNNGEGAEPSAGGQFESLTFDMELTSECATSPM

outcome, inactive:
Cc1noc(C)c1NC(=O)Nc1ccc2c(c1)C(=O)N([C@@H](C)CO)C[C@H](C)[C@H](CN(C)Cc1ccc(C(=O)O)cc1)OCCCC[C@@H](C)O2
C[C@H](CO)N1C[C@H](C)[C@H](CN(C)Cc2ccncc2)Oc2ccc(N(C)C)cc2C1=O
C[C@H]1CN([C@@H](C)CO)C(=O)c2cc(NC(=O)Cn3cnnn3)ccc2O[C@@H]1CN(C)CC1CCCCC1
C[C@H]1CN([C@@H](C)CO)C(=O)Cc2cc(NC(=O)Nc3ccccc3)ccc2O[C@H]1CN(C)Cc1ccncc1
Cc1cc(O)c2c(c1)C(=O)OC2c1c(O)cccc1O (stereo not drawn)
CO[C@H]1O[C@H](CO)[C@@H](OC(=O)Nc2ccccc2-c2ccccc2)[C@H](OC(=O)Nc2ccccc2)[C@H]1OC(=O)Nc1ccccc1
CC(=O)n1cc([C@@H]2C=C(C(=O)N3CCN(Cc4ccc5c(c4)OCO5)CC3)O[C@H](OCc3ccc(CO)cc3)C2)c2ccccc21
Cc1noc(C)c1S(=O)(=O)Nc1ccc2c(c1)C(=O)N([C@@H](C)CO)C[C@@H](C)[C@H](CN(C)C(=O)NC(C)C)OCCCC[C@@H](C)O2
Cc1noc(C)c1NC(=O)Nc1ccc2c(c1)C(=O)N([C@@H](C)CO)C[C@H](C)[C@H](CN(C)S(=O)(=O)c1cn(C)cn1)OCCCC[C@@H](C)O2
C[C@@H]1CN([C@H](C)CO)C(=O)c2cccc(NS(=O)(=O)c3cccs3)c2O[C@@H]1CN(C)C(=O)Nc1cccc2ccccc12
CC(C)NC(=O)Nc1ccc2c(c1)C(=O)N([C@@H](C)CO)C[C@@H](C)[C@H](CN(C)S(=O)(=O)c1ccccc1)OCCCC[C@@H](C)O2
CC(=O)Nc1ccc(NC(=O)CC2C(=O)Nc3ccccc3N2C(C)=O)cc1 (stereo not drawn)
COc1ccc2c(c1)C(=O)CC(c1ccccc1)O2 (stereo not drawn)
Cc1ccc2[nH]c(C)c(CCNC(=O)Nc3ccc(Cl)cc3)c2c1
C[C@@H]1CN([C@H](C)CO)C(=O)c2cccc(NC(=O)C3CCOCC3)c2O[C@H]1CN(C)S(=O)(=O)c1ccc(Cl)cc1
COc1ccc(S(=O)(=O)Nc2ccc3c(c2)CC(=O)N([C@H](C)CO)C[C@H](C)[C@H](CN(C)CC2CC2)O3)cc1
Cc1noc(C)c1S(=O)(=O)N(C)C[C@H]1Oc2c(NC(=O)c3cnccn3)cccc2C(=O)N([C@H](C)CO)C[C@H]1C
C/C(=C/CC[C@@H](CO)[C@H]1CC[C@@]2(C)[C@@H]3CC[C@H]4C(C)(C)[C@@H](O[C@@H]5O[C@H](CO)[C@@H](O)[C@H](O)[C@H]5O)C[C@H](O)[C@@]45C[C@@]35CC[C@]12C)CO
